Here are results for 40 molecules from PubChem BioAssay (Tox21).

Results filed as inconclusive are left out. A call without a number means that no potency is given here. A number with no mark means an inactive call. Activity calls are given as the source filed them. Calls follow the shape of the dose curve; as a rule, active = well fitted activation curve with a large enough effect in the repeat runs; inconclusive = weak or mixed curves; inactive = flat fitted curve, though single readings scatter.

The experiment in a line: A CellTox Green Cytotoxicity Assay to monitor cytotoxicity in HEK293 cells - 24 hour (AID 1224875). Also: nearly all actives have a fitted effect of over 45% in size. The conditions noted are these: CellTox Green fluorescence; series mostly up to 76.8 µM; activity change: at the top concentration. The text has this:
National Center for Advancing Translational Sciences [NCATS]
NIH Chemical Genomics Center [NCGC]
U.S. Environmental Protection Agency [EPA]
National Institutes of Environmental Health Sciences [NIEHS]
National Toxicology Program [NTP]
Cell-based models are critical for drug discovery. Determining the natural cytotoxic effects resulting from test compounds is an essential research activity. A CellTox Green Cytotoxicity Assay to monitor cytotoxicity in real time of continues cell culture during 40 hours of the compound treatment was used to screen Tox21 10K library compounds in Hek293 cells. CellTox Green Cytotoxicity Assay is a nonlytic, homogeneous, biofluorescent method to measure cytotoxicity in cell culture after experimental manipulation. The assay system uses a proprietary asymmetric cyanine dye that is excluded from viable cells but preferentially stains the dead cell's DNA. […] Viable cells produce no appreciable increases in fluorescence. Therefore, the fluorescence signal produced by the binding interaction with dead cell DNA is proportional to cytotoxicity.
The mixture of Hek293 cell suspension and reagents were dispensed at 600cells/6 ul/well in 1536-well tissue culture treated black solid bottom plates using a Multidrop dispenser. After the assay plates were incubated at a 37 C/5% CO2 incubator for 5 hours, 23 nL of compounds dissolved in DMSO, positive and negative controls was transferred to the assay plate by a pintool work station. The plates were incubated at 37 C for 40 hours. The fluorescence intensity were measured at 0h, 8h, 16h, 24h, 32h and 40h time points using ViewLux plate reader during compound treatment.
Turning to `COc1c2ccoc2cc2oc(=O)ccc12`, the Potency entry was “inactive”.

Take `COC(=O)OC`: the Potency entry is “inactive”.

`CC(C)(C)NC[C@H](O)COc1nsnc1N1CCOCC1`: the “activity change” value was -18.4%.

As for `Cc1ccccc1Cl`, the Potency entry is “inactive”.

Take `COc1cc(NC(=O)CC(C)=O)c(OC)cc1Cl`: the Potency result was “inactive”.

For `NC(=O)NC(N)=O`, the Potency entry was “inactive”.

Turning to `Cc1ccc([N+](=O)[O-])cc1N`, the Potency result is “inactive”.

Consider `CC(=O)Nc1ccc(CC(=O)O)cc1`, for which the Potency entry is “inactive”.

With `OCc1ccc(Cl)cc1Cl`, the Potency entry is “inactive”.

Turning to `O=C(c1ccccc1)c1ccc(O)c(O)c1O`, the Potency entry was “inactive”.

`Cc1cc(CC(=O)O)n(C)c1C(=O)c1ccc(Cl)cc1`: the Potency result is “inactive”.

As to `CC(=O)OC(C)(C)C1CC=C(C)CC1` (stereo not given), the Potency entry is “inactive”.

In the case of `OCCOCCOCCOCCOCCO`, the Potency result is “inactive”.

Turning to `COc1ccc(N)c(OC)c1`, the Potency result is “inactive”.

For `CN1CCCC1=O`, the Potency result is “inactive”.

As for `O=Cc1ccc(CO)o1`, the Potency result was “inactive”.

In the case of `Clc1cccc(Cl)c1NC1=NCCN1`, the Potency result is “inactive”.

Take `CC(=O)c1nccs1`: the Potency result is “inactive”.

Consider `O=C(O)Cc1c[nH]c2ccccc12`, for which the Potency result was “inactive”.

For the molecule `O=[N+]([O-])c1ccccc1C(F)(F)F`, the Potency entry was “inactive”.

`O=C1C(N(CO)C(=O)NCO)N(CO)C(=O)N1CO` (stereo not given): the Potency result was “inactive”.

With `OC1CCCCC1`, the Potency result is “inactive”.

Take `CCN(CC)CCNC(=O)c1ccc(N)cc1`: the Potency result is “inactive”.

On to `CCCCCCCC(=O)O`, for which the “activity change” value was -3.08%.

`CCCOCC(C)O` (stereo not given): the Potency result is “inactive”.

Take `CCc1cccc(CC)c1N`: the Potency entry was “inactive”.

Take `CCCCCCCCC(=O)O`: the Potency result was “inactive”.

With `CC(C)(CO)CO`, the Potency result was “inactive”.

For the molecule `Cc1ncc(CO)c(CO)c1O`, the Potency entry is “inactive”.

In the case of `CCCCCCCCCCCC(=O)N(C)CC(=O)O`, the Potency entry was “inactive”.

For `CCCN(CCC)C(=O)SCC`, the Potency entry is “inactive”.

In the case of `CCCCCNCCCCC`, the Potency entry was “inactive”.

Turning to `O=C(Cl)c1ccc(C(=O)Cl)cc1`, the Potency entry is “inactive”.

For `CC(C)c1ccc(C(C)C)cc1`, the Potency entry is “inactive”.

Consider `N[C@@H](Cc1cc(I)c(Oc2ccc(O)c(I)c2)c(I)c1)C(=O)O`, for which the Potency entry was “inactive”.

Take `CO[Si](CCCNCCN)(OC)OC`: the Potency result is “inactive”.

Regarding `CC[N+](CC)(CC(=O)Nc1c(C)cccc1C)Cc1ccccc1`, the Potency result was “inactive”.

Consider `Nc1cccc(C(F)(F)F)c1`, for which the “activity change” value was -8.93%.

Turning to `Cc1ccc(C(C)C)cc1`, the Potency entry was “inactive”.

Consider `N#CCC(=O)O`, for which the Potency result is “inactive”.
